From the supplement of paper PMC11732987, “Enantioselective OTUD7B fragment discovery through chemoproteomics screening and high-throughput optimisation” (Communications Chemistry, 2025)

Experiments:
Test in all cases: log2 ratio of Biotin-Ahx-Ub-VS probe labelling (fragment/DMSO); higher = less target engagement (more negative = stronger competition), active = hit call of the paper (q ≤ 0.05, log2 ratio ≤ -1)
Conditions in all cases: compound concentration: 200 uM; treatment time: 3 h
USP19 = molecular target: T1, USP19 (UniProt O94966)
T1 sequence (whole entry): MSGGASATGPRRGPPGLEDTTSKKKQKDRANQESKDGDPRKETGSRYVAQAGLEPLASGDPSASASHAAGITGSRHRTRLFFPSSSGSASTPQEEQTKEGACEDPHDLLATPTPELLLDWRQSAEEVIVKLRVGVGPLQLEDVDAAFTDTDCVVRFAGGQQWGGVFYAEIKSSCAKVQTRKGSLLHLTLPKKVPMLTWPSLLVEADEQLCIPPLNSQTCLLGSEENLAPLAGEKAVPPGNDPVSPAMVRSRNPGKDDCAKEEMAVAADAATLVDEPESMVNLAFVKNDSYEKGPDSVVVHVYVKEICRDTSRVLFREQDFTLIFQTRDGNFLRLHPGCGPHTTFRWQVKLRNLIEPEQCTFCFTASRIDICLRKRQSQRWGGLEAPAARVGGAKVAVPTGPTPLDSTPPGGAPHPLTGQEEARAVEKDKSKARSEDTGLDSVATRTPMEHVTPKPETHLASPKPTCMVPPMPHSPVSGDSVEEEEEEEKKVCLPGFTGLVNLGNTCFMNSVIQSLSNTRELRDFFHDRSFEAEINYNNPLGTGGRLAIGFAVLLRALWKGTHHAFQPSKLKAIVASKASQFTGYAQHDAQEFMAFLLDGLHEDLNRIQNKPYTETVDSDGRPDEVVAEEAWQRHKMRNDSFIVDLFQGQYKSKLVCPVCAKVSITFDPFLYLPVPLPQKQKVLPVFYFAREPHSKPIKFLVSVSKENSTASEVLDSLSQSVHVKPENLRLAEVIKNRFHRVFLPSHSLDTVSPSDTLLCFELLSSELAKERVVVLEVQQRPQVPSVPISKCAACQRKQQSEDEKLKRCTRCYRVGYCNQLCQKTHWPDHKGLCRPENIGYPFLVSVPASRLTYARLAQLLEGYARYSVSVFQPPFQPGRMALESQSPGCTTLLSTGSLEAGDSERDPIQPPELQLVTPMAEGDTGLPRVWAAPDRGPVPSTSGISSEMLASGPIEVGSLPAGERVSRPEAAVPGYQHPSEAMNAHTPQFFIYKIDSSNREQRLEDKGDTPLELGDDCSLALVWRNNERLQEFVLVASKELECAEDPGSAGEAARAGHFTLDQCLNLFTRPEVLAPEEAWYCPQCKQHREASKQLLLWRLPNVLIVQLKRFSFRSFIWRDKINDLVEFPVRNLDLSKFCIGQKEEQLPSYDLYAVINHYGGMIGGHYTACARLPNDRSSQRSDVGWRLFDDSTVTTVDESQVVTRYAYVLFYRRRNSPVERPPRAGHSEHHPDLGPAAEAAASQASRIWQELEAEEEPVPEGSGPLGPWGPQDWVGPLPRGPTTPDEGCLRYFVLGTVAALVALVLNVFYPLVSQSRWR
Summary of the method: (§1)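 HEK293T lysate in Tris/CHAPS/IGEPAL buffer with protease inhibitors (495 µg per sample) was given fragment at 200 µM or vehicle for 3 h, in triplicate. It then received Biotin-Ahx-Ub-VS at 0.5 µM final for 1 h. Labelled DUBs were NeutrAvidin-enriched, digested with LysC and trypsin, and run by diaPASEF LC-MS/MS. Values are average log2 fragment/vehicle ratios by unpaired t-test on global-median-normalised Spectronaut quantities of proteins with ≥2 unique peptides.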

USP24 = USP24 (UniProt Q9UPU5)
Summary of the method: as §1

USP25 = molecular target: T2, USP25 (UniProt Q9UHP3)
T2 sequence (whole entry): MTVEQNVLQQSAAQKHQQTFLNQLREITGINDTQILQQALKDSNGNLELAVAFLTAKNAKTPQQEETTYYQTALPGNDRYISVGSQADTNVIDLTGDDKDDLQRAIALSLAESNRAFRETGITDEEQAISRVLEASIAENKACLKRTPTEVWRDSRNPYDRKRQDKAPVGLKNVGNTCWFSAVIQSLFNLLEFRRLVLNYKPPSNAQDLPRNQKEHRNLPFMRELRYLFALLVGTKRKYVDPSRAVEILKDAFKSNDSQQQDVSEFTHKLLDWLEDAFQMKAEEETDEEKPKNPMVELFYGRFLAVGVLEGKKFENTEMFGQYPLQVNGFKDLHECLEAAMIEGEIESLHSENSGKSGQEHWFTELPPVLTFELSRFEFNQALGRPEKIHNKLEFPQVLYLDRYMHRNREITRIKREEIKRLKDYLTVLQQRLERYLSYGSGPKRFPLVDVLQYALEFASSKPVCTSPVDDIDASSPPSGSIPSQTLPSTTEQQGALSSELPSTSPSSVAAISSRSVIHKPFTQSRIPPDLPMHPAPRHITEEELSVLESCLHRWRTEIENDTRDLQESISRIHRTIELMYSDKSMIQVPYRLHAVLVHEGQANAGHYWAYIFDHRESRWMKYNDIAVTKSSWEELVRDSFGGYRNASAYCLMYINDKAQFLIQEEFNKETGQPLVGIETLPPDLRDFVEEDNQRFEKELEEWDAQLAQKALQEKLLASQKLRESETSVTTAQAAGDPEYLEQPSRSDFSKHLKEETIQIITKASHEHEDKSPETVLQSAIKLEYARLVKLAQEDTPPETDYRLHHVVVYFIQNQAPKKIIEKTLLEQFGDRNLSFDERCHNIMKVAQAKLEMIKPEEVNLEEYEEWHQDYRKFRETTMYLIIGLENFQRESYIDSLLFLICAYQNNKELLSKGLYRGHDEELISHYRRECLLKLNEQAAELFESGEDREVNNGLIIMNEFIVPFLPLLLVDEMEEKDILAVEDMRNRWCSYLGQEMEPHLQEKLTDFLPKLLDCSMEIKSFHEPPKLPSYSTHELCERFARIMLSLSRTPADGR
Summary of the method: as §1

USP28 = molecular target: T3, USP28 (UniProt Q96RU2)
T3 sequence (whole entry): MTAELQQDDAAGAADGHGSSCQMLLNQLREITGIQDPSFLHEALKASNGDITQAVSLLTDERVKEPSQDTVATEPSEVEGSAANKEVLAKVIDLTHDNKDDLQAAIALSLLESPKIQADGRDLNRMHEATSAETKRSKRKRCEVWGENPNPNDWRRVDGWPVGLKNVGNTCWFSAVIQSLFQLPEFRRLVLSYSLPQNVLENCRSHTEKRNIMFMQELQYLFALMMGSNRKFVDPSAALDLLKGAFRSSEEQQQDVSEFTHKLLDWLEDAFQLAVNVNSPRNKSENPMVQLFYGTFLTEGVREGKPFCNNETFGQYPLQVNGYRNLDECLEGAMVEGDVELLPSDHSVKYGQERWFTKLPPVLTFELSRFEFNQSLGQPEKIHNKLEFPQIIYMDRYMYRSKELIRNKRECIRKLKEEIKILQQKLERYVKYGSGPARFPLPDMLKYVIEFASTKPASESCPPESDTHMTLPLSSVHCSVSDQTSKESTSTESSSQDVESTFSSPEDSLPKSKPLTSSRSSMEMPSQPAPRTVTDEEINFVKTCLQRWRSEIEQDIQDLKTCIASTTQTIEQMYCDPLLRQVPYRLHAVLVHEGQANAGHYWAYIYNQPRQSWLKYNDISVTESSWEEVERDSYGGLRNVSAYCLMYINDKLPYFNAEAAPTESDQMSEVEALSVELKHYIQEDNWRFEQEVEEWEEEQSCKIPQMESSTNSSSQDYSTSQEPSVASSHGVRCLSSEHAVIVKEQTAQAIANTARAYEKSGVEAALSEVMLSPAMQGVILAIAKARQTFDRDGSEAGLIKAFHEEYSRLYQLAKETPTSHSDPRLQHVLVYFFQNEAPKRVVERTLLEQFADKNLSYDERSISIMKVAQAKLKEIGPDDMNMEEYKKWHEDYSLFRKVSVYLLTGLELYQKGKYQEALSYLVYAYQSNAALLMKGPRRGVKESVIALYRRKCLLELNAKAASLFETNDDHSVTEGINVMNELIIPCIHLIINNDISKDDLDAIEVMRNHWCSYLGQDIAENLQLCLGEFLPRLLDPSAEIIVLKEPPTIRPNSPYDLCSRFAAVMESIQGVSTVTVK
Summary of the method: as §1

Measured: log2 ratio of Biotin-Ahx-Ub-VS probe labelling

Sequence of USP24 (Q9UPU5 whole entry): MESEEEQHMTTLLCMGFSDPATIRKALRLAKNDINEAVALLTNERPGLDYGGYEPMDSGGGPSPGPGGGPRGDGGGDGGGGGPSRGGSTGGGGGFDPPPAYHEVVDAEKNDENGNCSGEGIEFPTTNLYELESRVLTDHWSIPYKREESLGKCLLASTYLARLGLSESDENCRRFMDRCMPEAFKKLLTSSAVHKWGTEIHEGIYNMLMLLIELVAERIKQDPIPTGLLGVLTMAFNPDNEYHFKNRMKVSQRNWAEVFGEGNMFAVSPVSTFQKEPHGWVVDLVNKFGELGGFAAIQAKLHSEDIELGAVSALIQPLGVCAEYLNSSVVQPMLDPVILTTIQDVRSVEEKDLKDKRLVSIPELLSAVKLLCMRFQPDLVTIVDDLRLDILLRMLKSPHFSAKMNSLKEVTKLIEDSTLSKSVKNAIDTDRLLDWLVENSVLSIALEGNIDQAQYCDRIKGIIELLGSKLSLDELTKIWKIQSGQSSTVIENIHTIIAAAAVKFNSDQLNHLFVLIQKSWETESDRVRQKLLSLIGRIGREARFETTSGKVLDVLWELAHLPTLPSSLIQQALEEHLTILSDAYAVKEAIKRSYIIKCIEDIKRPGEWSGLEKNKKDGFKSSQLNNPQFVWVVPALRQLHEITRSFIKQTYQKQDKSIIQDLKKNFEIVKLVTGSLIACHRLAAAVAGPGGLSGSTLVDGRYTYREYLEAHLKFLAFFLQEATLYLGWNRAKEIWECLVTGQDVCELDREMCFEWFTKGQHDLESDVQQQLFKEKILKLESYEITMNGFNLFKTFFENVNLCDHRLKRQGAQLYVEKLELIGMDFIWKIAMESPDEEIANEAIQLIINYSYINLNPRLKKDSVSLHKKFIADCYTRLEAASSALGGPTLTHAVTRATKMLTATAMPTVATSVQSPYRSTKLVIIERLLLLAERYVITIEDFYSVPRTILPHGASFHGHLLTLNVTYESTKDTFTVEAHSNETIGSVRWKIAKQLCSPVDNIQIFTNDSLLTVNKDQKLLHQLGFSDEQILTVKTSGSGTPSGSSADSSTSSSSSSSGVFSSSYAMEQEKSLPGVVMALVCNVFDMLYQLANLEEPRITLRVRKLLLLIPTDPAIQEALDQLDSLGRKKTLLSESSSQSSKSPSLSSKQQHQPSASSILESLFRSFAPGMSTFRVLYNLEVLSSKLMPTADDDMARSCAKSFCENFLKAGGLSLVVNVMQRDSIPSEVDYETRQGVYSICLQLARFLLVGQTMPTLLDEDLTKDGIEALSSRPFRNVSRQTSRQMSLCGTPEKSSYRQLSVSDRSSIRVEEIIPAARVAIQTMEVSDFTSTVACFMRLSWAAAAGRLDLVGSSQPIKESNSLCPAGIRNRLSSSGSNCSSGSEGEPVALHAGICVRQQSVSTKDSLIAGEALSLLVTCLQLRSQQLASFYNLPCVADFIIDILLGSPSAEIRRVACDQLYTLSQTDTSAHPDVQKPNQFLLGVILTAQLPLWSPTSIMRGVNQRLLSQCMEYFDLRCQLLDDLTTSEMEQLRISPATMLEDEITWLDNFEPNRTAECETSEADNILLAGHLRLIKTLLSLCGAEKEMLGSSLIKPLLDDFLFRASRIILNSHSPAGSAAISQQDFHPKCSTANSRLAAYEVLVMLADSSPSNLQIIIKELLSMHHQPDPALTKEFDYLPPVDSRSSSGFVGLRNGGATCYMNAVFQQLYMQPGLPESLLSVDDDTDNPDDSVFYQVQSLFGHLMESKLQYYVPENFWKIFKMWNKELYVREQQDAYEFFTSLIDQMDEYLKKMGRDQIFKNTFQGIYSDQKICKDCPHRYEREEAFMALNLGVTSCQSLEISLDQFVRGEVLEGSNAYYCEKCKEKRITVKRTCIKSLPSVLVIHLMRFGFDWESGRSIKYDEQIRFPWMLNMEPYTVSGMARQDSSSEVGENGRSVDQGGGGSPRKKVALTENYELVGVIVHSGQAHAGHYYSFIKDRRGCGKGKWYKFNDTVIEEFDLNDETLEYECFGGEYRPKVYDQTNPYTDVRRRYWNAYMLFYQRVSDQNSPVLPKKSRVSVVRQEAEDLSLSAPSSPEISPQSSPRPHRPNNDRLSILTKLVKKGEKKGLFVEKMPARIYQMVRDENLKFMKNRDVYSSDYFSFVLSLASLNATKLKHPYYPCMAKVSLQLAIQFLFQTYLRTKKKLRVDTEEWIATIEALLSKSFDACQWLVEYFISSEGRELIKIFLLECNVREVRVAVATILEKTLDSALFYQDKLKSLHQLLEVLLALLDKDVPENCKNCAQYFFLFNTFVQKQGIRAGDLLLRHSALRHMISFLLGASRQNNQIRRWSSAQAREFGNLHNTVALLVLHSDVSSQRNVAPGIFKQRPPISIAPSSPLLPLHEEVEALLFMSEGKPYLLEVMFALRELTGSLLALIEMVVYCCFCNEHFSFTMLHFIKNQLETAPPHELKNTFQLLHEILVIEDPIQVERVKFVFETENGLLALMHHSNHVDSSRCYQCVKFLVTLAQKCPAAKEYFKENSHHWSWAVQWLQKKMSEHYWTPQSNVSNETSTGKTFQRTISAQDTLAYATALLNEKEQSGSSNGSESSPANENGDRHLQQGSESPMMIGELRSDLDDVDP

O=C(CCl)NC1CCCCNC1=O (centres undefined)
inactive: USP19 -0.125 | USP24 -0.299 | USP25 -0.212 | USP28 -0.482
